CYP2C9 activ – human CYP2C9 activators, primary screen, biochemical, luminescence. Cytochrome P450 2C9 (Homo sapiens), P11712. actives 1.4% (n = 96,000). activation factor at 5 µM. AID 1024, 2008. recombinant CYP2C9, luciferin-H conversion; stronger effect = higher value; factor 1 = untreated enzyme, 0 = blocked;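 active means activation factor of 2 or more for CYP2C9 at a 5 µM dose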
Target sequence (P11712 whole entry, looked up): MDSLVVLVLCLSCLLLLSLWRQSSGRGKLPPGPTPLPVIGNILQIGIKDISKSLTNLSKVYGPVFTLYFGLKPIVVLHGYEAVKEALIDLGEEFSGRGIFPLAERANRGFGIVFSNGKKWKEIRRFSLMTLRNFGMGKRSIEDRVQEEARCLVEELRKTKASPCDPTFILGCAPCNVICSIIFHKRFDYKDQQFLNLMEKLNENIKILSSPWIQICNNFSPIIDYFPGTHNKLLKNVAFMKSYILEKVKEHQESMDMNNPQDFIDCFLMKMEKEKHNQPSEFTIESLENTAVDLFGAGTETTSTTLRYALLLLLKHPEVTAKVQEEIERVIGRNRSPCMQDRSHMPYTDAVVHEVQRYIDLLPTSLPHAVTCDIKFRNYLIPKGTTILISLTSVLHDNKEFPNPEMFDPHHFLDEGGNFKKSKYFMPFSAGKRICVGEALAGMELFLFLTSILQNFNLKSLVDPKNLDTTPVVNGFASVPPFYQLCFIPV
CYP2C19 activ – human CYP2C19 activators, primary screen, biochemical, luminescence. Cytochrome P450 2C19 (Homo sapiens), P33261. recombinant CYP2C19, luciferin-H EGE luminescence; stronger effect = higher value; 0 = fully inhibited enzyme, 1 = untreated enzyme. activation factor at 5 µM. 96,000 tested, under 10 active. AID 1025, 2008;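 active means activation factor of at least 2 at 5 µM in the primary screen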
CYP2C9 inh – blockers of cytochrome P450 2C9 activity – biochemical, luminescence, ADME assay, primary screen | P11712 | CYP2C9 Supersomes, luciferin-H conversion | inhibition, % at 5 µM | AID 777, 2007 | actives 20% (n = 96,000);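 active means blocking of liver enzyme CYP2C9 beyond about 50% at 5 µM, limit read from the data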
CYP2C19 inh – blockers of cytochrome P450 2C19 activity – biochemical, luminescence, ADME assay, primary screen; AID 778, 2007; actives 21% (n = 96,000); P33261; CYP2C19 Supersomes, luciferin-H EGE luminescence, 30 min; inhibition, % at 5 µM;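 active means CYP2C19 inhibition above a set limit at 5 µM in the primary screen, cut at about 50% in these data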
A number is an active result; - = inactive. An excerpt weighted towards active compounds, which were near 31% of everything screened.

SMILES | CYP2C9 activ | CYP2C19 activ | CYP2C9 inh | CYP2C19 inh
COc1ccc(N=c2oc3cc(O)ccc3cc2C(=O)NCC2CCCO2)cc1 (stereo not drawn) | - | - | 52.0 | -
Cc1cc(C)cc(Nc2cc(C)nc3nc(C)nn23)c1 | - | - | - | -
Cc1oc2cc(O)ccc2c(=O)c1N1C(=O)c2ccccc2C1=O | 2.2 | - | - | -
C=CCN=C1SC(C)C(=O)N1S(=O)(=O)c1ccccc1 (stereo not drawn) | - | - | - | 73.3
c1ccc(-n2nnnc2-n2ccnc2)cc1 | - | - | - | -
CCOC(=O)Cc1csc(NC(=O)CCCN2C(=O)c3ccccc3C2=O)n1 | - | - | 52.8 | -
CCOc1ncccc1C(=O)OCC(=O)NCCc1ccc(OC)cc1 | - | - | 58 | 81
CCN(CC)S(=O)(=O)c1ccc(N(C)Cc2cccnc2)nc1 | - | - | 68.5 | 81.0
CCOC(=O)c1cccc(NC(=O)C2CCN(S(=O)(=O)c3cnc[nH]3)CC2)c1 | - | - | 100 | 99
Cc1nc(SCn2nnc3ccccc3c2=O)c2c(C)c(C)sc2n1 | - | - | - | -
COc1cccc(C(C(=O)NCc2ccco2)N(C(=O)Cn2nnc3ccccc32)C2CC2)c1OC (stereo not drawn) | - | - | - | -
CCOC(=O)c1sc(NC(=O)c2ccco2)nc1-c1ccccc1 | - | - | - | -
CN(Cc1ccccc1)c1ccc(S(=O)(=O)N2CCOCC2)cn1 | - | - | - | -
O=C(NCc1ccc2c(c1)OCO2)c1ccc2snnc2c1 | - | - | 65 | 66
CC(=O)c1cccc(N(C(=O)c2ccco2)C(C(=O)NC2CCCC2)c2ccncc2)c1 (stereo not drawn) | - | - | - | -
COc1ccc(C(=O)NCCc2nnc(SCc3nc4ccccc4c(=O)[nH]3)n2C)cc1 | - | - | 84.1 | -
O=C(NCCOc1ccccc1)C(c1ccccc1)c1ccccc1 | - | - | - | -
CCOC(=O)c1c(N)n(C2CC(C)(C)NC(C)(C)C2)c2nc3ccccc3nc12 | - | - | - | -
Cc1cc(C)cc(C(=O)N(NC(=O)Nc2ccc(Cl)cc2)C(C)(C)C)c1 | - | - | - | -
CCn1c(N)c(C(=O)NC)sc1=S | - | - | 50 | 52
CC(C)c1ccc(N(CC(=O)Nc2ccc(S(=O)(=O)N3CCOCC3)cc2)S(C)(=O)=O)cc1 | - | - | 90.1 | 72.8
CC(C)(C)NC(=S)Nc1ccc(Br)cc1 | - | - | - | -
COc1ccc(C(=O)/C=C(\N)C(F)(F)F)c(O)c1 | - | - | - | 60
Nc1nc(CN2CCN(c3ccccn3)CC2)nc(Nc2ccc(Cl)cc2)n1 | - | - | 68.5 | -
CC(=O)n1nc(-c2cccc(C)c2)nc1SCC(=O)Nc1ccccc1 | - | - | 60.6 | 55.2
SMILES | CYP2C9 activ | CYP2C19 activ | CYP2C9 inh | CYP2C19 inh
CCOC(=O)CSCc1c(C#N)c2ccccc2n1C | - | - | - | 100
CCCCC(C(=O)NC(C)(C)C)N(Cc1ccco1)C(=O)c1snc(C(N)=O)c1N (stereo not drawn) | - | - | 70 | 58
CN(C)S(=O)(=O)c1cccc(NC(=S)Nc2cc(Cl)cc(Cl)c2)c1 | - | - | - | -
O=C(CN1C(=O)C2CC=CCC2C1=O)Nc1ccc(S(=O)(=O)NC2=NCCCCC2)cc1 (stereo not drawn) | - | - | - | -
Cc1ccnc(N2C(=O)c3ccccc3C2O)c1 (stereo not drawn) | - | - | - | 50
Cc1ccc(NC(=O)c2sc3nc[nH]c(=O)c3c2C)c(C)c1 | - | - | - | -
O=C(Nc1nnc(-c2ccccc2Cl)o1)c1ccc(S(=O)(=O)N2CCCCCC2)cc1 | - | - | 54 | -
CCN(CC)CCCN1C(=O)C(=O)/C(=C(/O)c2ccc(OC)c(Cl)c2)C1c1ccco1 (stereo not drawn) | - | - | - | -
Cc1noc(C)c1CSCC(=O)OCc1nc2ccccc2c(=O)n1CC#N | - | - | 65 | -
c1ccc(C2=Nc3ccccc3SC2c2nc3ccccc3[nH]2)cc1 (stereo not drawn) | - | - | - | -
CN(C)C(=O)COc1ccc2ccc(=O)oc2c1 | - | - | - | -
COc1cc(C(=O)N2CCC(O)(c3ccccc3)CC2)cc(OC)c1OC | - | - | 79 | 66
Cc1sc(NC(=O)c2ccco2)c(C(c2cccnc2)N2CCN(c3ccc(F)cc3)CC2)c1C (stereo not drawn) | - | - | 99 | 95
CCOC(=O)c1cccc(NC(=O)CN(C)S(=O)(=O)c2cnc[nH]2)c1 | - | - | 94 | 54
CCOC(=O)c1sc(N)c(C#N)c1CSc1nnc(C2CCCCC2)n1N | - | - | 78 | -
Cc1csc(NC(=O)CSc2nnc(-c3ccccc3)o2)n1 | - | - | - | -
Cc1ccc(S(=O)(=O)N/N=C\c2cc([N+](=O)[O-])ccc2Cl)cc1 | - | - | - | 62
COc1ccc(S(=O)(=O)N2CCCCCC2)cc1C(=O)OCC(=O)NCC(C)C | - | - | - | -
COCCCNS(=O)(=O)c1ccc(OC)c(Cl)c1Cl | 3.7 | - | - | 88.0
Cc1ccccc1CN(c1ccc(C(=O)Nc2cccnc2)cc1)S(C)(=O)=O | - | - | 96 | 98
COc1ccc(CN(C(=O)c2ccco2)c2ccc(Br)cc2)cc1OC | - | - | 89 | 80
COc1cc(C(=O)Nc2cccc(-c3nncn3C)c2)cc(OC)c1OC | - | - | - | -
CSc1nsc(SCc2ccc(Cl)cc2)n1 | - | - | - | 82
CCCCC(CC)CNC(=O)c1[nH]c(C)c(C(C)=O)c1C (stereo not drawn) | - | - | 75 | 63
CC1(C)CC(=O)C(C=NC(CCC(N)=O)C(=O)O)=C(O)C1 (stereo not drawn) | - | - | - | -
SMILES | CYP2C9 activ | CYP2C19 activ | CYP2C9 inh | CYP2C19 inh
COc1ccc(NC2C=CS(=O)(=O)C2)c(OC)c1 (stereo not drawn) | - | - | - | -
Cc1cccc2cc(COC(=O)c3ccccn3)c(=O)[nH]c12 | - | - | - | -
CC1CC(C)CN(C(=O)COc2ccc(-c3nnco3)cc2)C1 (stereo not drawn) | - | - | - | 50.5
COc1ccc2[nH]c(C)c(CCN(Cc3cccs3)C(=S)Nc3ccc(F)cc3)c2c1 | - | - | 87 | -
Cc1ccc(C)c(NS(=O)(=O)c2c(C)ccc3nsnc23)c1 | - | - | - | -
O=C(CC1NC(=O)NC1=O)Nc1ccc(Cl)cc1 (stereo not drawn) | - | - | - | -
CC(=O)Nc1sc2c(c1C#N)CC(C)(C)NC2(C)C | - | - | - | -
Nc1cc(C(=O)c2cccs2)ccc1Cl | - | - | - | 87.3
COC(=O)C(NC(=O)C(CC(C)C)NC(=O)C1CCC(C)CC1)C(C)C (stereo not drawn) | - | - | - | -
Cn1cnnc1SCC(=O)Nc1sc2c(c1C(N)=O)CCC2 | - | - | - | -
CC1CCCCN1Cc1c(C#N)c2ccccc2n1C (stereo not drawn) | - | - | - | 52
Cc1sc2nc(SCC(=O)N(C)Cc3ccccc3)n(-c3ccccc3)c(=O)c2c1C | - | - | - | -
O=C(CSc1n[nH]c(-c2ccc(S(=O)(=O)NC3CCCCC3)cc2)n1)N1CCCC1 | - | - | 51.3 | 87.2
CC(C)OC(=O)CN1C(=O)C(C)(C)Oc2ccc(C(=O)NC3CC3)cc21 | - | - | - | -
CCCSc1nnc(-c2c[nH]c3ccccc23)n1C | - | - | - | 75.8
COc1cc(/C=N\NC(=O)c2ccc(Cn3nc([N+](=O)[O-])c(Cl)c3C)o2)ccc1O | - | - | - | 65

Assay outcomes: PubChem BioAssay, Sanford-Burnham Center for Chemical Genomics
